The assay is described as follows: qHTS Assay for Lipid Storage Modulators (AID 1519). On activity change, negative = inhibition: on the % scale 0 is the no-effect control and ±100 the full control effect. The conditions noted are these: Drosophila S3 cells, BODIPY lipid droplet/cell ratio, laser cytometry, cells loaded with oleic acid; for activity change, negative = inhibition: at 57.5 µM (top of the series). The text has this:
NIH Molecular Libraries Probe Production Centers Network [MLPCN]
NIH Chemical Genomics Center [NCGC]
Assay Submitter (PI): Beller, Mathias; Max-Planck-Institut fur Biophysikalische Chemie
NCGC Assay Overview: Storing lipids as a reservoir for energy or the anabolism of elementary metabolites is a common feature of probably all cells and is conserved from bacteria to humans. The universal cellular lipid storage organelle is the so-called lipid storage droplet (LD). Although ubiquitous, LDs share a simple structure composed of a hydrophobic core that harbors the storage lipids, which is shielded by a droplet-specific phospholipid monolayer to which proteins are attached. The current model of LD biogenesis involves an incorporation of the lipid core into the membrane leaflets of the endoplasmic reticulum (ER) followed by a subsequent budding-like maturation of a LD, which ultimately pinches off. Once released, LD volume can increase by localized lipogenesis or fusion of existing droplets. Storage lipids are re-mobilized enzymatically by lipase activity. Lipase regulation in the adipocyte is heavily studied and involves multiple components including catecholamine signaling, the LD-associated proteins Perilipin and comparative gene identification-58 (CGI-58) and at least two lipases named hormone sensitive lipase (HSL) and adipocyte triglyceride lipase (ATGL). LD regulation outside of the adipocyte is poorly understood and only few components are known. However, there is an urgent need to learn more about ectopic fat depots as mislocalized storage of lipids, for example in the liver or muscle, is an eminent health problem associated with insulin resistance or the metabolic syndrome. We developed a laser-scanning cytometer assay to enable 1,536-well screening and combined the results of the small molecules screen with an RNAi database based on lipid storage.
NCGC Assay Protocol Summary:
We dispensed 4 uL of cells at 1.25 x 10^6 cells/mL into LoBase Aurora COC 1,536-well plates (black walled, clear bottom) with a bottle-valve solenoid-based dispenser (Aurora) to obtain 5,000 cells/well. Triacsin C (Sigma-Aldrich T-4540), an inhibitor of long-chain fatty acyl CoA synthetase that blocks synthesis of triglycerides, was used as a positive control for lipid under-storage. A total of 23 nL of compound solution of different concentrations were transferred to the assay plates using a Kalypsys pin tool equipped with a 1,536-pin array containing 10-nL slotted pins (FP1S10, 0.457-mm diameter, 50.8 mm long; V&P Scientific). One microliter of oleic acid (400 uM) was added, and the plate was lidded with stainless steel rubber gasket lined lids containing pinholes. […] Fluorescence was detected by excitation of the fluorophores with a 488-nm laser on an Acumen Explorer (TTP Lab Tech). The total intensity in channel 1 (500-530 nm) reflected lipid droplet accumulation. […] The ratio of the total intensity in PMT channel 1 over total intensity of channel 3 was also calculated. Percent activity was computed relative to an internal control (100% inhibited lipid droplet deposition due to the presence of 20 uM Triacsin C), which was added to 32 wells/plate.
For orientation: In qHTS, concentration-response curves come from the screen itself.

[1] abbreviates: measured here: cell count channel max response.
Where [2] appears, read: measured here: lipid channel max response.

Consider 14 molecules from PubChem BioAssay (NCATS).

Results filed as inconclusive are left out. Active and inactive are the calls of the source. The call rests on the fitted dose curve.

Regarding `CN(C)c1ncc2nc(-c3ccccc3)c(=O)n(C[C@H]3CCCO3)c2n1`, the activity change, negative = inhibition is 0.857% (inactive). The max response under setting [1] worked out at 3.82%. Besides, the max response under setting [2] came out at 2.54%.
For `CC(=O)NCCNc1ccnc(-c2ccccc2C(F)(F)F)n1`, in that order: 4.45% (inactive), 8.35% and 14.6%.
For `CN(C)c1ncc2nc(-c3ccc(F)cc3)c(=O)n(C[C@H]3CCCO3)c2n1`, the activity change, negative = inhibition was -2.2% (inactive). For the same molecule, the max response under setting [1] was determined as 12.6%. Further, under setting [2], the max response was 6.86%.
For `CN(C)C(=O)c1ccc(-c2cncnc2NC2CCNCC2)cc1`, in that order: 3.5% (inactive), 11.8% and 12.7%.
Taken in the same sequence, the figures for `Cc1cccc(CNc2ncnc3ccc(-c4ccoc4)cc23)c1` were -3% (inactive), 11.4% and 6.71%.
For `CC(C)NC(=O)N1CCCC2(CCN(S(=O)(=O)c3ccccc3)CC2)C1`, in that order: 4.51% (inactive), 20% and 26.7%.
For `CC(C)CN1CC[C@@]2(CCCN(C(=O)c3cnccn3)C2)C1`, the activity change, negative = inhibition was 3.32% (inactive). Besides, under setting [1], the max response came out at 15.7%. The max response under setting [2] is 22.3%.
Taken in the same sequence, the figures for `CN(C)c1ncc2nc(-c3cc(F)cc(F)c3)c(=O)n(C[C@H]3CCCO3)c2n1` were 7.12% (inactive), 15.3% and 23.7%.
Taken in the same sequence, the figures for `c1csc(CNc2cc(-c3ccoc3)ncn2)c1` were 5.83% (inactive), 26.5% and 29.6%.
Regarding `CS(=O)(=O)N1CCC2(CC1)CN(C(=O)Nc1cccc(C#N)c1)C2`, the activity change, negative = inhibition is 1.36% (inactive). Also, the max response under setting [1] is 4.56%. Further, under setting [2], the max response is 8.61%.
For `CNc1ccnc(-c2ccccc2CN(C)C)n1`, in that order: 2.03% (inactive), -5.53% and 2.14%.
For `CS(=O)(=O)Nc1cccc(-c2ccc3ncnc(NCCN4CCOCC4)c3c2)c1`, in that order: -0.458% (inactive), -4.37% and -8.3%.
For `CN(C)c1ccnc(-c2cccc(NS(C)(=O)=O)c2)n1`, in that order: 11.6% (inactive), 7.48% and 20%.
Turning to `Cc1nc2cnc(OCc3ccccc3)nc2n(C)c1=O`, the activity change, negative = inhibition was 7.08% (inactive). In addition, under setting [1], the max response amounted to 13.5%. Under setting [2], the max response came out at 17.9%.
